According to the OligoGym collection:

Experiments:
Test in all cases: pooled miR-30 sensor sort-seq; sequence = guide strand
Conditions in all cases: shRNA
HNRNPU = biological target: HNRNPU
HOXA6 = biological target: HOXA6
HOOK2 = biological target: HOOK2
HNRNPL = biological target: HNRNPL
HSPA1A = biological target: HSPA1A
HSP90AA1 = biological target: HSP90AA1
HSP90B1 = biological target: HSP90B1
HS6ST1 = biological target: HS6ST1
HSF2 = biological target: HSF2
IKBKAP = biological target: IKBKAP
IKBKB = biological target: IKBKB
IKBKG = biological target: IKBKG
Note: reference of the scale not given here.

AACTACAACAGCTTTTCGCTGG
sensor-assay potency score (higher = more potent) (HNRNPU): 0.276

TATTGCTTTTCTTTGAGCCAGT
sensor-assay potency score (higher = more potent) (HNRNPU): -0.865

TTGGCGATCTCGATGCGGCGGC
sensor-assay potency score (higher = more potent) (HOXA6): -0.809

TTATCAGAATAGAAACACGAGG
sensor-assay potency score (higher = more potent) (HOXA6): -1.05

TTCTGACACAGGATGCGCCAGG
sensor-assay potency score (higher = more potent) (HOOK2): -0.785

TTCTTCTTCAACAGGTGGCTGA
sensor-assay potency score (higher = more potent) (HNRNPU): -0.158

TTGTGTAGTCCCAAGTATCCTG
sensor-assay potency score (higher = more potent) (HNRNPL): 0.0698

TCAGCTTCCAGTTGGGACCTGG
sensor-assay potency score (higher = more potent) (HOOK2): -0.00912

TGAGGTGTACGTCTTGTCCGGG
sensor-assay potency score (higher = more potent) (HOXA6): -0.648

TGGAACGTCTGTAACCAGGTGA
sensor-assay potency score (higher = more potent) (HOOK2): 0.0642

TTCTTGAACACATTCAAGCGTG
sensor-assay potency score (higher = more potent) (HNRNPL): -0.271

TTCATCTCAAAACACACTTTGC
sensor-assay potency score (higher = more potent) (HNRNPU): -0.868

TTGGTAGAAACAAGGTGAGGTG
sensor-assay potency score (higher = more potent) (HOXA6): -0.106

TTAGGAAATAGTACCTGCGGGA
sensor-assay potency score (higher = more potent) (HOOK2): -0.0973

TTAAAAGTGAAGGTTAATCTTG
sensor-assay potency score (higher = more potent) (HNRNPL): -0.688

TACGTCTCTGGTGACAGGGAGT
sensor-assay potency score (higher = more potent) (HOOK2): -0.714

TTCTTCCTTATATTGCTCCAAG
sensor-assay potency score (higher = more potent) (HNRNPU): -1.21

TTGATGAGCTTGTTTTCCTTTT
sensor-assay potency score (higher = more potent) (HOXA6): -0.78

TCCTCTGCAACTCCAGATCTGC
sensor-assay potency score (higher = more potent) (HOOK2): -1.56

TTTTTCTCGCAACTGATGGCAC
sensor-assay potency score (higher = more potent) (HOOK2): -0.412

TAGAGTAGTTGACAAAAGCTGG
sensor-assay potency score (higher = more potent) (HNRNPL): -0.329

TCTTGAACACATTCAAGCGTGT
sensor-assay potency score (higher = more potent) (HNRNPL): 0.0553

TTGCTTATAGTCTTCATCTTTT
sensor-assay potency score (higher = more potent) (HNRNPU): -0.867

TAAAATTTCGCTTCTTTCGGGC
sensor-assay potency score (higher = more potent) (HNRNPU): 0.159

ATAGTGTAAAGAACATCCGTGG
sensor-assay potency score (higher = more potent) (HNRNPL): -0.231

TTTCTCAAAGTCCATCTCCAGG
sensor-assay potency score (higher = more potent) (HOOK2): -1.2

TTATCCATAATAGTATTTGTGC
sensor-assay potency score (higher = more potent) (HNRNPU): -0.391

TTGTCCGGGAGACTCGACGCCC
sensor-assay potency score (higher = more potent) (HOXA6): -0.988

TAGTGTAAAGAACATCCGTGGT
sensor-assay potency score (higher = more potent) (HNRNPL): -0.214

TACTAGGAAATGCAAAGTCTTG
sensor-assay potency score (higher = more potent) (HSPA1A): -1.4

TTATCCATGATGAAAACTCTGC
sensor-assay potency score (higher = more potent) (HSP90AA1): -0.426

TTTCATCGAACTTCACTCCTTC
sensor-assay potency score (higher = more potent) (HSP90B1): 0.873

ATGAGCATGAAGCACACCGAGC
sensor-assay potency score (higher = more potent) (HS6ST1): -1.78

TAAACTGGACAATCTTTCGAAT
sensor-assay potency score (higher = more potent) (HSF2): -0.594

TACAATTTGATGTTGTTCTTTT
sensor-assay potency score (higher = more potent) (HSP90AA1): -0.348

TACATCTGCGTAACTATGCAGC
sensor-assay potency score (higher = more potent) (HSF2): -0.31

TTCTCCTTCATTCTGGTGCAGT
sensor-assay potency score (higher = more potent) (HSP90AA1): -0.91

TTTATCATCAGCAATCTTCTTG
sensor-assay potency score (higher = more potent) (HSP90B1): 0.391

TTGATCATCCTGTAGATCCTGT
sensor-assay potency score (higher = more potent) (HSP90AA1): 0.84

TTTTGAAGTGACAATAACCTTA
sensor-assay potency score (higher = more potent) (HSP90B1): 0.45

TAAAAAGAAGAAATAGTCGTAA
sensor-assay potency score (higher = more potent) (HSPA1A): 0.289

TTAAAAACTCGCTTGTCCCAGA
sensor-assay potency score (higher = more potent) (HSP90B1): 0.327

TTCCTGTTTTATCTGAACCTTC
sensor-assay potency score (higher = more potent) (HSF2): -0.752

TTGAGTTGTCTCTTAGGGCTTG
sensor-assay potency score (higher = more potent) (HSP90AA1): 0.45

TTTGTTGCAACATCTCACGGGA
sensor-assay potency score (higher = more potent) (HSP90AA1): 0.467

TTTCTTGCTTTACAATTCCAGA
sensor-assay potency score (higher = more potent) (HSF2): -1.24

TTGAACATGAATAAACGTCTTT
sensor-assay potency score (higher = more potent) (HSF2): 0.178

TAACTTGTTGCTGTTGTGCATG
sensor-assay potency score (higher = more potent) (HSF2): -0.847

ATCTCTGCATGTAGAAACCGGA
sensor-assay potency score (higher = more potent) (HSPA1A): -0.989

TATCATTGTATTTATCATCAGC
sensor-assay potency score (higher = more potent) (HSP90B1): -0.644

TTCATCGTCAGCTCTGACCGAC
sensor-assay potency score (higher = more potent) (HSP90B1): 0.128

TAAACCTTCAGTCCTACTGTGT
sensor-assay potency score (higher = more potent) (HSF2): -0.618

TACAACTTTAAGCAGAATGTGA
sensor-assay potency score (higher = more potent) (HSP90AA1): -0.45

TTTTACATCAAGAATAGTCAGT
sensor-assay potency score (higher = more potent) (HSP90B1): 0.0481

TTGATCGATGTACTTTTCCTTA
sensor-assay potency score (higher = more potent) (HSP90AA1): -0.594

TTTTTGACCAAATTCTTCCTGA
sensor-assay potency score (higher = more potent) (HSP90AA1): 0.315

TTTGAAGTGACAATAACCTTAT
sensor-assay potency score (higher = more potent) (HSP90B1): -0.631

TTCATTGTCATCTTCAACGATG
sensor-assay potency score (higher = more potent) (HSF2): -0.744

TATGCAGCTGAGTAACACCTGA
sensor-assay potency score (higher = more potent) (HSF2): -0.731

TTTGTGATGCATTTAATCCATC
sensor-assay potency score (higher = more potent) (HSP90B1): -1.31

TTCTTGATCATGTCCAGCGTTT
sensor-assay potency score (higher = more potent) (HSP90B1): -0.303

TTTTTAACCAACTCTTCTCTGG
sensor-assay potency score (higher = more potent) (HSP90B1): -0.121

TTGCTTTGTTGCAACATCTCAC
sensor-assay potency score (higher = more potent) (HSP90AA1): 0.536

TAAAACTAGTCCAACTAACTGG
sensor-assay potency score (higher = more potent) (HSF2): -0.42

TCGGTTTGACACAACCACCTTT
sensor-assay potency score (higher = more potent) (HSP90AA1): -0.307

TTTCTCTTCTTCATCCTCTGGA
sensor-assay potency score (higher = more potent) (HSP90AA1): 0.444

TTTGAAGATGAAACCTTCCTTT
sensor-assay potency score (higher = more potent) (HSF2): 0.173

TTAGTTTCTGGAATAACTGGGA
sensor-assay potency score (higher = more potent) (HSF2): -0.0464

TTGCTGAAGAGTCTCGCGGGAA
sensor-assay potency score (higher = more potent) (HSP90B1): -0.855

TTGTCTATAGTAAACCGCTGAT
sensor-assay potency score (higher = more potent) (IKBKAP): -0.619

TTTGAATTGGACACTGTCCAGT
sensor-assay potency score (higher = more potent) (IKBKB): -0.0592

TTGAATATCCCTGAACTCCAGG
sensor-assay potency score (higher = more potent) (IKBKAP): -0.562

TTGCTCGCTGTACTTCTCCAGG
sensor-assay potency score (higher = more potent) (IKBKB): -0.598

TTTTGTGTATTAACCTCTGTTC
sensor-assay potency score (higher = more potent) (IKBKB): -0.501

TATTTGTCTATAGTAAACCGCT
sensor-assay potency score (higher = more potent) (IKBKAP): -0.467

TTCGCTAACAACAATGTCCACC
sensor-assay potency score (higher = more potent) (IKBKB): -0.709

TACGTCCTGATCTGCTGCCGGG
sensor-assay potency score (higher = more potent) (IKBKG): -1.55

TTTGAGATCTTCCAGCTGCATT
sensor-assay potency score (higher = more potent) (IKBKG): -1.36

TATAACTTCAGAGCTTCGTTAT
sensor-assay potency score (higher = more potent) (IKBKAP): -0.855

TCTTCTTCCGTCTGTAACCAGC
sensor-assay potency score (higher = more potent) (IKBKB): -1.13

TTGCTCCTCTAGGTCGTCCAGC
sensor-assay potency score (higher = more potent) (IKBKB): -1.32

TTTCCTGATTGTGCCATCGGAT
sensor-assay potency score (higher = more potent) (IKBKB): -0.945

TAATTCATTAACATCTACCAGA
sensor-assay potency score (higher = more potent) (IKBKAP): -0.538

TTATCGATCACCTCCTGTTTGG
sensor-assay potency score (higher = more potent) (IKBKG): -0.717

TTTGCTGTACTCCCTCTGCAGC
sensor-assay potency score (higher = more potent) (IKBKG): -0.913

TTGGAAATGCAGAAGCTCCTCG
sensor-assay potency score (higher = more potent) (IKBKG): 0.49

TAAGTCCACAATGTCGGTCTGC
sensor-assay potency score (higher = more potent) (IKBKB): -0.424

TAAGTTTAAGATGTCATCCAGG
sensor-assay potency score (higher = more potent) (IKBKB): -0.453

TTGCTTGCTCCTCTAGGTCGTC
sensor-assay potency score (higher = more potent) (IKBKB): -0.796

TTGAAAACTTCACCGTTCCATT
sensor-assay potency score (higher = more potent) (IKBKB): -0.697
